Screening results from PubChem BioAssay.
Sampled rows, rich in hits. Any-hit rate of the full collection: about 1.5%.
TrxR1 inh = qHTS Assay for Inhibitors of Mammalian Selenoprotein Thioredoxin Reductase 1 (TrxR1): qHTS; AID 588453, 2011; Thioredoxin reductase 1, cytoplasmic (Rattus norvegicus), O89049; Potency, µM (doses to about 114 µM), for inactives: at the highest dose activity change, negative = inhibition, hits mostly inhibitors; 390,000 compounds, 1% hits; recombinant rTrxR1, NADPH fluorescence consumption, selenite substrate; note: potency is the fitted concentration of half-maximal effect; nearly all actives have a fitted effect of over 65% in size
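Rat TrxR1 (90 nM in the dispensed reagent) was pre-reduced with 400 uM NADPH for 5 min at room temperature, then incubated with compound for 15 min. After 400 uM selenite was added, NADPH fluorescence (Ex 340/Em 450 nm) was followed for 8 min.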
TrxR1 substrate = qHTS Assay for Substrates of Mammalian Selenoprotein Thioredoxin Reductase 1 (TrxR1): qHTS; Potency, µM (titrated, usually from 114 µM), without a hit: top-dose activity change, negative = substrate turnover; 390,000 compounds, 0.01% hits; Thioredoxin reductase 1, cytoplasmic (Rattus norvegicus), O89049; AID 588456, 2011; purified TrxR1 substrate turnover, NADPH consumption readout; note: potency is the fitted concentration of half-maximal effect; nearly all actives have a fitted effect of over 50% in size
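Rat TrxR1, dispensed at 90 nM, was prereduced with 400 uM NADPH (final) for 5 min at ~22 deg C, then incubated with compound 15 min before 400 uM selenite. A first-read NADPH fluorescence drop versus no-compound background flagged substrates.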
GALK inh = qHTS Assay for Inhibitors of Human Galactokinase (GALK) | P51570 | AID 1868, 2009 | Potency, µM (doses to about 57.5 µM), inactives show at the highest dose activity change, negative = inhibition, actives largely listed as inhibitors | 270,000 compounds, 0.007% hits | Purified GALK, Kinase-Glo residual ATP luminescence; note: potency is the fitted concentration of half-maximal effect
Target sequence (P51570 whole entry, looked up): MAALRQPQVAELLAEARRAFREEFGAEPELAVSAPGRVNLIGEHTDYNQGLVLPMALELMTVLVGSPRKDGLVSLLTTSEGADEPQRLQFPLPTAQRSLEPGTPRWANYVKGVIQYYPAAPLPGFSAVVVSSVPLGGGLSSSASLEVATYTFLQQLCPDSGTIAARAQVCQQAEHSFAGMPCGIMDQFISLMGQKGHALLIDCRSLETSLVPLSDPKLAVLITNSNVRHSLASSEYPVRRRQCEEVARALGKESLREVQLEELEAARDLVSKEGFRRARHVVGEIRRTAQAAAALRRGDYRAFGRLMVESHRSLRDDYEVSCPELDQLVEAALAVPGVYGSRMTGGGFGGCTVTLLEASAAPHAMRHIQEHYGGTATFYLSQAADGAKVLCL
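The enzyme phosphorylates galactose (100 uM) using ATP (35 uM); inhibition is detected as higher residual ATP, quantified by bioluminescence after 1 h reaction at room temperature, pH 8.0.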
FBPA coupling cs = qHTS Assay for Inhibitors of Fructose-1,6-bisphosphate Aldolase from Giardia Lamblia: Coupling assay counterscreen; coupling enzyme system counterscreen, AmpLite Red fluorescence; activity change, negative = inhibition, % at 58.2 µM, hits read low; 290,000 compounds, 0.67% hits; AID 2472, 2010; in the data active = activity change below about -30%
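Compounds tested against the coupling enzymes alone at 57.5 uM final; readout was AmpLite Red fluorescence (525/598 nm) after 20 min at RT.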
USP1-UAF1 inh = Inhibitors of USP1/UAF1: Primary Screen; Potency, µM (highest dose often 57.1 µM), without a hit: at the top dose activity change, negative = inhibition, most hits filed as inhibitors; Ubiquitin carboxyl-terminal hydrolase 1 (Homo sapiens), O94782; AID 743255, 2014; 390,000 compounds, 0.23% hits; recombinant USP1/UAF1, Ub-Rhodamine cleavage fluorescence; note: potency is the fitted concentration of half-maximal effect; nearly all actives have a fitted effect of over 60% in size
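USP1/UAF1 complex (1 nM) preincubated 15 min at room temperature with compound, then Ub-Rho substrate (150 nM final) added. Kinetic fluorescence at 480/540 nm over 6 reads at 60 s intervals; 50 mM HEPES pH 7.8, 0.5 mM EDTA, 0.1 mg/ml BSA, 1 mM TCEP, 0.01% Tween-20.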
* = called active by the depositor; ? = inconclusive; . = not tested or not shown; [ ] = another dose, or the depositor's remark. Unless noted, calls come from the whole dose curve; as a rule, active = well fitted curve in the direction sought with a large enough effect; inconclusive = small, poorly fitted or top-dose-only effect, or another doubt; inactive = no such curve, though single readings can be large; an effect the other way counts as inactive or inconclusive. % is set by controls: 0 for no effect and ±100 for the full control effect.

SMILES	TrxR1 inh	TrxR1 substrate	GALK inh	FBPA coupling cs	USP1-UAF1 inh
Cc1ccc2[nH]c(=O)c(CN(Cc3cccnc3)Cc3nnnn3CCN3CCOCC3)cc2c1	11µM*	10%	-6%	0	-30%
COC(=O)CCCC1=CC2=CC(=O)C(C)(OC(=O)c3cccs3)C(=O)C2=CN1C(CO)CO (stereo not given)	.	.	.	-11	.
CCCCS(=O)(=O)Nc1ccc(C)cn1	-14%	121%	-1%	-51*	-24%
COC(=O)c1ccccc1-n1cc2c(c1-c1cccc(C)c1)c(=O)n(C)c(=O)n2C	-12%	2%	.	.	-2%
COc1cc(N(C)C)ccc1/C=C1\C=Cc2ccccc21	-13%	-8%	.	.	.
Cn1c(/C=C/c2ccc([N+](=O)[O-])o2)nc2ccccc2c1=O	10µM*	-12%	-6%	.	-15%
CC(=O)N1CCc2cc(S(=O)(=O)CCC(=O)NCc3ccc(C)o3)ccc21	50µM*	8%	1%	0	-24%
C/C=C1\COC(C(=O)NCCCN2CCCC2=O)(C(F)(F)F)C=C1C=C(C)C (stereo not given)	3.2µM*	-5%	.	-1	-18%
COc1cc(OC)c([N+](=O)[O-])cc1/C=N/NC(=O)c1ccncc1	-18%	?	10%	-42*	?
Cc1ccc(CCNC(=O)C2CCC(=O)N(Cc3ccccc3F)C2)o1 (stereo not given)	56µM*	6%	-5%	.	-4%
O=C(O)c1cc(=O)[nH]c2ccccc12	-15%	7%	.	.	-8%
Brc1ccc(Nc2c3c(nc4nncn24)CCC3)cc1	22µM*	5%	.	.	5%
Nc1cc(N)c(OCC(F)(F)F)cc1OCC(F)(F)F	0.32µM*	-7%	0%	-50*	25µM*
O=C(NCCCc1nc2ccccc2n1Cc1ccccc1Cl)c1ccco1	0%	0%	.	.	-13%
COc1ccc(-c2nc(CS(=O)CC(=O)NCc3ccc(C)cc3)c(C)o2)cc1OC (stereo not given)	50µM*	9%	-3%	2	-11%
NC(=O)C1CCN(C(=S)c2ccc(-c3ccc(Br)cc3)o2)CC1	18%[57.1 µM]	-13%[57.1 µM]	3%	-33*	?
CCc1ccc(/C=C2\CN(CC)Cc3c2nc2ccccc2c3C(=O)O)cc1	-6%	2%	4%	-34*	-12%
COc1cc2c(cc1OC)C(=O)C(c1ccc3c(c1)OCO3)CC2 (stereo not given)	.	.	.	.	-8%
Cc1cc(NS(=O)(=O)c2ccc(NC(=O)/C=C/c3ccco3)cc2)nc(C)n1	13µM*	-10%	-4%	9	-5%
C#CCn1c(=O)c2c(nc(/C=C/c3cccc(OC)c3)n2C)n(CCCOP(=O)(O)O)c1=O	.	.	.	2	.
Nc1ncnc2c1nc(Cl)n2[C@@H]1O[C@H](CO)[C@@H](O)[C@@H]1O	30%	24%	.	.	.
CC1(C)OC(=O)C2(Cc3ccccc3N3CCCC32)C(=O)O1 (stereo not given)	17%	17%	.	.	.
CC(=O)NC(Cc1c(F)c(F)c(F)c(F)c1F)C(=O)NCC(N)C(=O)c1ccccc1 (stereo not given)	-12%	-7%	.	.	.
O=C1c2ccccc2C(=O)N1c1cccc(O)c1	9%	0%	.	.	.
Cc1ccc(CNC(=O)c2ccc(Cn3nc(C)c(Cl)c3C)o2)cc1	40µM*	6%	0%	2	-22%
SMILES	TrxR1 inh	TrxR1 substrate	GALK inh	FBPA coupling cs	USP1-UAF1 inh
CC1=NN(c2ccc(Cl)cc2)C(=O)C1	1%[57.1 µM]	1%[57.1 µM]	11%	3	-8%
O=C1CCCCc2sc(Br)c([N+](=O)[O-])c2N1	10µM*	9%[57.1 µM]	-3%	0	3%
COC(=O)C1=C(O)/C(=C\c2ccc(CNS(=O)(=O)c3ccc(Cl)cc3)o2)N=C1C	28µM*	-15%	0%	-27	-8%
C=C1C=C(C)n2ncc(C(=O)Nc3ccc(C)cn3)c2N1	9%	-3%	.	.	.
COc1ccc(Cn2nnnc2C(c2ccccn2)N2CCN(c3ccc(O)cc3)CC2)cc1 (stereo not given)	4%	-2%	.	.	.
O=S(=O)(Nc1cc(Br)cc2cccnc12)c1ccccc1	13%[0.457 µM]	8%[0.457 µM]	.	.	.
CCn1c(SCC(=O)NCc2ccco2)nnc1-c1cccc(N(C)C)c1	-8%	5%	.	.	.
Cc1c(C(c2cc(O)ccc2O)c2c(C)n(C)n(-c3ccccc3)c2=O)c(=O)n(-c2ccccc2)n1C	71µM*	0%	.	.	-8%
CN(Cc1ccccc1)S(=O)(=O)c1cccc2cccnc12	12%	0%	2%	-31*	-18%
O=C(Oc1ccccc1[N+](=O)[O-])c1cccnc1	14µM*	-4%	-3%	0	2%
Fc1ccc(-c2nc(-c3c[nH]c4ccccc34)cs2)cc1	23%	2%[0.0914 µM]	.	.	.
O=C(NCCCN1CCOCC1)c1cc(-c2cccs2)on1	16µM*	-4%[57.1 µM]	0%	1	1%
COc1cc(/C=C2\N=C3CCCCCN3C2=O)ccc1O	50µM*	?	-1%	1	?
Cc1ccc(S(=O)(=O)c2nc(-c3ccccc3Br)oc2N(C)C)cc1	6.3µM*	14%	.	.	-5%
CCC1CC=CC2C1C(=O)N(Cc1ccccc1)C2c1cc(C)ccc1F (stereo not given)	-4%	-5%	.	-2	.
CN(C)c1ccc(/C=C2\C=Cc3ccccc32)cc1[N+](=O)[O-]	-19%	-11%	.	.	.
COc1ccc(NC(=O)/C(C#N)=C/c2ccc(Sc3nncn3C)c([N+](=O)[O-])c2)cc1	50µM*	7%	5%	0	-21%
CCCN1CCN(C(=O)c2oc3ccccc3c2NC(=O)COc2ccc(OC)cc2)CC1	22µM*	5%	-5%	-2	-23%
C=CCNc1oc(-c2ccc(Cl)cc2)nc1C#N	?	-3%	.	.	.
O=c1[nH]c(=O)n([C@H]2C[C@@H](O)[C@@H](CO)O2)cc1C=CBr	-6%[57.1 µM]	-2%[57.1 µM]	.	.	.
C=C1C=C(C(F)F)n2ncc(C(=O)N3CCN(c4ccccn4)CC3)c2N1	-20%	-11%	.	.	.
Cc1ccc(N(C)C(=O)c2sc3nc4n(c(=O)c3c2C)CCCC4)cc1C	21%	70%	.	.	-12%
COc1ccc(N/C=C2\CCc3ccccc3C2=O)cc1	4%	-1%	1%	-39*	?
